Laboratory results from PubChem BioAssay (NCATS).
Records with an inconclusive call do not appear. The source made the active and inactive calls. Calls come from the whole dose curve; as a rule, active = well fitted inhibition curve with a large enough effect; inconclusive = small, poorly fitted or top-dose-only effect, or effect the other way; inactive = flat fitted curve, though single readings scatter.

assay: qHTS for Inhibitors of Plasmodium falciparum (CP250) proliferation (AID 504320); details: P. falciparum CP250 in erythrocytes, SYBR Green DNA, 72 h; series mostly up to 6.7 µM
Description: Plasmodium falciparum is a virulent malarial parasite that kills 1-2 million people worldwide each year. Malaria not only inflicts tremendous suffering and morbidity on the human population, but has dramatically influenced the course of civilization with profound sociological and economic implications (Shah, S. 2010). Transmitted by mosquitoes, the sporozoite form of the parasite enters the blood stream to infect hepatocytes, where they become merozoites that infect red blood cells (erythrocytes). Within erythrocytes, merozoites begin a […] cycle of growth and division, after which the parasite is released to infect new red blood cells. Gametocytes, which form within erythrocytes as well, circulate in the bloodstream and are ingested by the mosquito, thereby completing the life cycle (see CDC website). To profile malarial lines for differential chemical responses and to identify inhibitors of malarial growth, an assay that measures P. falciparum growth and replication within erythrocytes was employed. This assay uses a DNA binding fluorescent dye (SYBR Green) to detect parasite DNA following cell lysis. Because mature erythrocytes lack DNA, only Plasmodium-derived DNA is detected. The P. falciparum line cp250, derived from a malarial isolate from Cambodia, (Mu, J., et al. 2010) was added to the panel of lines, Dd2, HB3, 7G8 and GB4 in this study. Laboratory of Assay Development and Screening Technology [ADST] and NIH Chemical Genomics Center [NCGC] Boston University, Chemistry Department, Center for Chemical Methodology and Library Development [CMLD-BU] NIH National Institute of Allergy and Infectious Diseases [NIAID]
ADST Assay Protocol Summary: The 1536-well SYBR Green viability assay was based on the method of Bennett et al (2004) and described previously in 1536-well format (Yuan J., et al. 2009). For screening 3 ul culture medium was dispensed into 1536 well black clear bottom plates (Aurora Biotechnologies) using a Multidrop Combi (Thermo Fisher Scientific Inc.), 23 nL compounds in DMSO were added by a pin transfer (Cleveland, P.H. and Koutz, P.J, 2005) using a pin tool-based delivery system (Kalypsys), and 5 ul of erythrocytes infected with P. falciparum one of five lines (cp250, Dd2, HB3, 7G8 or GB4, 0.3% parasitemia, 2.5% hematocrit final concentration) were added. The plates were incubated at 37C in a humidified incubator in 5% CO2 for 72 h, and 2 ul lysis buffer (20 mM Tris HCl, 10 mM EDTA, 0.16% saponin, 1.6% triton X, 10X SYBR Green I (supplied as 10,000X final concentration by Invitrogen) was added to each well. The plates were mixed for 25 sec with gentle shaking and incubated overnight at room temperature in the dark. The following morning, fluorescence intensity at 485(14) nm excitation and 535(25) nm emission wavelengths was measured on an EnVision (Perkin Elmer) plate reader. Plate reads were normalized relative to the control inhibitor (0.29 uM artemisinin) and vehicle (DMSO) wells present on each plate and then corrected by an algorithm using vehicle-only control plates at the beginning and end of the compound plate stack. References Shah, S. (2010). The Fever: how malaria has ruled humankind for 500,000 years. New York, Sarah Crichton Books. CDC web site, http://www.cdc.gov/malaria/about/biology/index.html Mu, J., Myers, R.A., Jiang, H., Liu, S., Ricklefs, S., Waisberg, M., Chotivanich, K., Wilairatana, P., Krudsood, S., White, N.J., et Plasmodium falciparum genome-wide scans for positive selection, recombination hot spots and resistance to antimalarial drugs Nature Genetics 2010, 42, pp 268-271 Bennett TN, Paguio, M., Gligorijevic, B., Seudieu, C., Kosar, A. D., Davidson, E., and Roepe, P. D. Novel, rapid, and inexpensive cell-based quantification of antimalarial drug efficacy Antimicrobial Agents Chemother. 2004, 48(5): pp 1807-10 Yuan J, Johnson RL, Huang RL, Wichterman J, Jiang HY, Hayton K, Fidock DA, Wellems TE, Inglese J, Austin CP, Su XZ. […]

Potency, inactive:
C[C@H]1C[C@@H](C)O[C@@]2(C1)C(=O)N(Cc1ccc(F)cc1)c1ccccc12
C[C@H]1[C@H](N=[N+]=[N-])[C@H](O)CCO[C@@H]1c1ccccc1
C=C(CCN1C=C(C(C)=O)C(c2ccccc2)NC1=O)c1ccc(OC)cc1 (stereo not given)
COC(=O)N[C@@H](c1ccco1)[C@]1(C(C)=O)CCCC1=O
CCCCC1=CC2=C(c3ccco3)C(=O)C(C)(OC(=O)c3ccc(OC)cc3)C(=O)C2=CN1C1CCCCC1 (stereo not given)
COCCN1C(=O)N[C@@H](CCc2ccccc2)[C@H](C(C)=O)[C@H]1C
COC(=O)C1=C(C)N(Cc2ccccc2)C(=NCc2ccc(OC)cc2)NC1c1ccccc1 (stereo not given)
CCOC(=O)N1C2=NC(C(=O)OC)=C(C(=O)OC)[C@@H]3N(C)c4ccccc4[C@]23C[C@H]1C(=O)OC
C[C@H]1C=CCC(=O)N[C@@H](c2ccc3ccccc3c2)[C@@H](C)C=CCC(=O)N[C@@H]1c1ccc2ccccc2c1
COc1ccc2c(c1)C(=O)[C@H](OC(=O)N[C@H]1CCCc3ccccc31)[C@@H](c1ccc(OC)c(Br)c1)O2
CC(=O)OC[C@H]1O[C@H](CCON=C(C)CCN2CCCCc3nc(C)c(C)cc32)C=C[C@H]1OC(C)=O
COC(=O)C1=C2C=C(C)CC(C)N2C(=O)NC1c1ccccc1 (stereo not given)
CC1=CC[C@@H](COc2ccccc2)O[C@@]2(C1)C(=O)N(Cc1ccc(Br)cc1)c1ccccc12
COC(=O)NC(c1ccccc1)C1(C(=O)OC)C(=O)Cc2ccccc21 (stereo not given)
C[C@@H]1CC[C@H]2C(=O)N(Cc3cccc([N+](=O)[O-])c3)C[C@H](O)CN2[C@@H]1c1cccc(Br)c1
CC(=O)OC[C@H]1O[C@H](C#Cc2ccc(F)cc2F)C=C[C@H]1OC(C)=O
OC[C@H]1O[C@H](c2ccccc2)C=C[C@H]1OCc1cccc(Br)c1
CC(C)(C(O)c1ccc([N+](=O)[O-])cc1)[N+](=O)[O-] (stereo not given)
COC(=O)C1=C(C(=O)OC)[C@@H]2N(Cc3ccccc3)c3ccccc3[C@@]23C[C@@H](CO)N=C3N1
COc1ccc(-c2nc3c(c4c2C[C@H](c2ccccc2)OC4)CN(C(=O)NCc2ccco2)CC3)c(C)c1
COC(=O)c1ccccc1C[C@]1(C(=O)OC)C=C[C@H](C)[C@@H](c2ccccc2)N1C(=O)C(F)(F)F
COc1ccc(-c2ccc3c(n2)CCCN3CC(O)CN2CCCc3nc(C)c(C)cc32)cc1 (stereo not given)
COC(=O)CCCC1=CC2=CC(=O)C(C)(OC(=O)c3cccs3)C(=O)C2=CN1C1CC1 (stereo not given)
Cc1cc2c(c(=O)o1)[C@H]1O[C@](c3ccsc3)(Cc3ccccc31)O2
C=C[C@@]1(C)CCC=C2C(=O)CCC[C@H]21
COC1=C[C@H](C(=O)NCc2ccccc2)[C@H](C)[C@@H](c2ccccc2)CC1=O
COc1cc2c(cc1OC)[C@@H]1O[C@](c3ccsc3)(C2)OC2=C1C(=O)OC1(CCCCC1)C2
COc1ccc([C@]23Cc4cc(C#N)ccc4[C@H](O2)c2c(cc(C)n(Cc4ccccc4)c2=O)O3)cc1
COc1ccc2c(c1)O[C@H](c1ccc3c(c1)OCO3)[C@@H](OC(=O)Nc1cc(OC)c(OC)c(OC)c1)C2=O
C#CCCOC(=O)N1C2=NC(C(=O)OC)=C(C(=O)OC)[C@@H]3N(CC=C)c4ccccc4[C@]23C[C@H]1C(=O)OC
COCCN1C(=O)CC[C@@]23C1=NC(C(=O)OC)=C(C(=O)OC)[C@@H]2N(C)c1ccccc13
CC1(OC(=O)C2CCCC2)C(=O)C=C2C=C(c3ccsc3)N(C3CCCC3)C=C2C1=O (stereo not given)
COC(=O)N[C@H](CC(C)=O)c1cccc(F)c1
O=C1N(Cc2ccc(F)cc2)c2ccccc2[C@@]12O[C@H](COc1ccccc1)CC1CCCC12 (stereo not given in full)
COc1ccc([C@]23Cc4cc(C#N)ccc4[C@H](O2)C2=C(CC4(CCCCC4)OC2=O)O3)cc1
COc1ccc(-c2nc(-c3ccccc3)c(NC(C)(C)C)o2)cc1
CC1(OC(=O)C2CCCC2)C(=O)C=C2C=C(C3CC3)OC=C2C1=O (stereo not given)
COc1cccc([C@@H]2[C@@H](C)CC[C@@H]3C(=O)NC[C@H](O)CN32)c1
C[C@@H]1CC[C@H]2C(=O)N3[C@@H](CC[C@@H](C)[C@@H]3c3ccc(-c4ccco4)cc3)C(=O)N2[C@@H]1c1ccc(-c2ccco2)cc1
Cc1cc2c(nc1C)CCCCN2C[C@H](C)ON=C[C@@H](C)[C@H](OCc1ccccc1)C(C)C
